Source: PubChem BioAssay AID2058 (Sanford-Burnham Center for Chemical Genomics, 2009)
About 150 (0.052%) of roughly 290,000 compounds were called active.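 How the source made its calls: active means inhibition of at least 50% with at least 30 cells and total cytoplasm GFP at most 10,000,000; inconclusive means under 30 cells or total GFP of 10,000,000 plus; inactive means the rest.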 This excerpt belongs to a sample that is enriched for actives. Potency and affinity values are given separately.

The compounds below were run against G-protein coupled receptor 35 (Homo sapiens) (UniProt Q9HC97) (assay: inhibition of zaprinast-stimulated GPR35 beta-arrestin translocation – imaging, U2OS, beta-arrestin-GFP, zaprinast agonist, primary screen (AID 2058)). Conditions: zaprinast antagonism, at 10 µM, stronger effect = higher value.
Sequence of G-protein coupled receptor 35 (Homo sapiens) (Q9HC97 whole entry, looked up): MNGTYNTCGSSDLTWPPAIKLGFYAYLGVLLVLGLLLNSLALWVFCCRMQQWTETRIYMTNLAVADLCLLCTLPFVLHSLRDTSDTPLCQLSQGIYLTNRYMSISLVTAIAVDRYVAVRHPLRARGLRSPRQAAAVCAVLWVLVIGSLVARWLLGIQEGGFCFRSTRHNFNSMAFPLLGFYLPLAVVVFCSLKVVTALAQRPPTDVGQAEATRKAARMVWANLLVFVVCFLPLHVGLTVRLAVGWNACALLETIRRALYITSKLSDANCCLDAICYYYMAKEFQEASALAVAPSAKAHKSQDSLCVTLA
CCn1c(O)c(/C=C/C=C/C=Nc2ccccc2)sc1=S was tested, and the inhibition was -0.5% (inactive).
O=[N+]([O-])c1c(Nc2ccc(O)cc2)cc(Cl)c2nonc12 was tested, and the inhibition was 72.1% (active).
COc1ccc(NC(=O)/C(Cl)=C(/Cl)S(=O)Cc2ccc(Cl)cc2)cn1 (stereo unspecified) was tested, and the inhibition was 3.1% (inactive).
With Cc1ccccc1C(=O)N1CCCN(C(=O)c2ccccc2C)CC1 the inhibition was -12.2% (inactive).
In the case of COc1cc(/C=C2\C(=N)N3N=C(S(C)(=O)=O)SC3=NC2=O)cc(OC)c1OCCOc1ccccc1C, the inhibition is reported as 3.6% (inactive).
With CC(NS(=O)(=O)OCC(Cl)(Cl)Cl)c1ccc(Br)cc1 (stereo unspecified) the inhibition was 2.8% (inactive).
With O=C(NC(c1ccccc1)c1ccccc1)c1ccc(CO)cc1 the inhibition was 7% (inactive).
In the case of COc1ccc(/C=C2\Cc3ccccc3C2=O)cc1OC, the inhibition is reported as 10.6% (inactive).
In the case of CCCCc1ccc(/C=C2\C(=O)c3ccccc3C(O)=C2C(=O)OCC)cc1, the inhibition is reported as 59% (active).
With CC(=O)Nc1ccc(C(=O)/C=C/c2ccco2)cc1 the inhibition was -4.1% (inactive).
O=C(CN1C(=O)S/C(=C\c2ccc(C(=O)O)cc2)C1=O)Nc1ccccc1 was tested, and the inhibition was -1.7% (inactive).
With Cc1ccc(OCCC(=O)NCCc2ccc(S(N)(=O)=O)cc2)cc1 the inhibition was 21.9% (inactive).
With CC1=CC(=O)c2ccccc2C1=O the inhibition was 10.8% (inactive).
With O=S(=O)(NCCSc1ccccc1)c1cccs1 the inhibition was -13.8% (inactive).
COc1ccc(NC(=O)c2cc3c([nH]c4ccccc43)c(C)n2)cc1 was tested, and the inhibition was -5.7% (inactive).
CC(=O)NS(=O)(=O)c1ccc(NC(=O)/C=C/c2cn(-c3ccccc3)nc2-c2ccccc2)cc1 was tested, and the inhibition was -3% (inactive).
In the case of COCCN(CC(=O)NC1CCCCC1)C(=O)/C=C/C(=O)c1ccc(OC)cc1O, the inhibition is reported as 15.7% (inactive).
With N#CC1=C(N)C(C#N)(C#N)[C@H](c2ccoc2)[C@H]2CN(Cc3ccccc3)CC=C12 the inhibition was 9.6% (inactive).
With N#Cc1ccccc1NC(=O)CNc1ccccc1N1CCCCC1 the inhibition was 19.6% (inactive).
In the case of N#C/C(=C/c1ccc(Sc2nc3ccccc3[nH]2)o1)c1cccc(F)c1, the inhibition is reported as -1.5% (inactive).
With CCCCC[C@H]1CN(CCCC)C(=O)[C@@H]1CC(=O)NCc1ccc(OC)cc1 the inhibition was 8.5% (inactive).
In the case of CC(C)c1ccc(NC(=O)CSc2nc3ccsc3c(=O)n2CCC(=O)O)cc1, the inhibition is reported as 6.9% (inactive).
CCN(CC)c1ccc(/C=C(\C#N)c2ccccn2)cc1 was tested, and the inhibition was 15.1% (inactive).
In the case of Cc1oc(-c2ccc(Cl)cc2)nc1CS(=O)CC(=O)NCCCN(C)C1CCCCC1 (stereo unspecified), the inhibition is reported as -9.6% (inactive).
CN(C(=O)COC(=O)c1ccccc1NC(=O)c1ccco1)C1CCS(=O)(=O)C1 (stereo unspecified) was tested, and the inhibition was 29.1% (inactive).
For Cc1ccccc1COc1ccc2oc(C)c(C(=O)O)c2c1, the inhibition was -10.4% (inactive).
